# Assay outcomes (PubChem BioAssay)
# Only some compounds are listed: those with a hit (about 9% of all), similar ones and a draw of the others.
# G9a block: qHTS Assay for Inhibitors of Histone Lysine Methyltransferase G9a. Potency, µM (titrated, usually from 102 µM), for inactives: top-dose activity, negative = inhibition, actives largely listed as inhibitors. 8.8% of 350,000 active. Histone-lysine N-methyltransferase EHMT2 (Homo sapiens), Q96KQ7. G9a H3K9 monomethylation, AlphaScreen, 2 h; further: on the % scale 0 is the no-effect control and ±100 the full control effect; nearly all actives have a fitted effect of over 75% in size
# Target sequence (Q96KQ7 913-1193 limits assumed): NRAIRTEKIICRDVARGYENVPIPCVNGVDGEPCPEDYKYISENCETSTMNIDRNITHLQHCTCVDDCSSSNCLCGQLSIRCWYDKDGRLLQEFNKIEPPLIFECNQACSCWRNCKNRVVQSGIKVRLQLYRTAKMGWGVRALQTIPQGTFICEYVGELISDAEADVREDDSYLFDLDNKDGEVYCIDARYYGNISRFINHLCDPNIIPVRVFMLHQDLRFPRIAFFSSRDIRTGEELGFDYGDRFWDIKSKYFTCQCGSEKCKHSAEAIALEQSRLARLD
#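 AlphaScreen read-out: biotin-H3K9 peptide (500 nM) methylation by 20 nM enzyme with 20 uM SAM, 2 h at room temperature after 15 min compound preincubation; anti-monomethyl H3K9 antibody plus donor/acceptor beads, 10 min dark.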
# PLK1 PBD inh: qHTS for Inhibitors of PLK1-PDB (polo-like kinase 1 - polo-box domain): Primary Screen. Plk1 PBD binding of FITC phosphopeptide, fluorescence polarization. Serine/threonine-protein kinase PLK1 (Homo sapiens), P53350. 2.8% of 360,000 active. Potency, µM, without a hit: max response, negative = inhibition, actives largely listed as inhibitors; further: series mostly up to about 57 µM; on the % scale 0 is the no-effect control and ±100 the full control effect; nearly all actives have a fitted effect of over 65% in size
# 12-LOX inh: Primary qHTS assay for inhibitors of human arachidonate 12S-lipoxygenase (ALOX12): Round 2 | Polyunsaturated fatty acid lipoxygenase ALOX12 (Homo sapiens), P18054 | purified 12hLO, xylenol orange hydroperoxide absorbance | Potency, µM (series often up to 108 µM), for inactives: at the top dose activity change, negative = inhibition, hits mostly inhibitors | 1.1% of 580,000 active; further: on the % scale 0 is the no-effect control and ±100 the full control effect
#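 Hydroperoxide product was detected by ferrous iron/xylenol orange as the 573 to 405 nm absorbance ratio. Arachidonic acid at 40 uM (final) was turned over for 30 min at room temperature by 150 nM human 12hLO, pH 7.0 Hepes buffer, after 15 min compound preincubation.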
# HP1b chromo inh: HTS for Inhibitors of HP1-beta Chromodomain Interactions with Methylated Histone Tails; AlphaScreen HP1-beta / biotin-H3K9me3 peptide binding; Potency, µM (highest dose often 114 µM), without a hit: at the highest dose activity change, negative = inhibition, usual class: inhibitors; 0.56% of 390,000 active; further: nearly all actives have a fitted effect of over 70% in size
# Target sequence (P83916 whole entry, looked up): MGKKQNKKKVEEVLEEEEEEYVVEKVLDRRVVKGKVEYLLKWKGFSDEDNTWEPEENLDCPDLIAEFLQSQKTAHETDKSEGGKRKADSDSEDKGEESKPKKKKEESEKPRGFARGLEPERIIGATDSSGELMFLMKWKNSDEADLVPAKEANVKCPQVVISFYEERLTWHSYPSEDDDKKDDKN
#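 Compound inhibition of the preformed complex between 50 nM HP1-beta and 50 nM biotinylated H3K9me3 peptide was read by AlphaScreen. Buffer was PBS pH 7.4 with 0.01% Tween-20. Incubations ran 30 min at room temperature, with 10 ug/mL donor/acceptor beads.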
# JMJD2A Tudor: qHTS Assay for Inhibitors of JMJD2A-Tudor Domain; Potency, µM (doses to about 114 µM), without a hit: at the highest dose activity change, negative = inhibition, actives largely listed as inhibitors; 4.4% of 390,000 active; AlphaScreen JMJD2A-Tudor / H3K4me3 peptide binding; Lysine-specific demethylase 4A (Homo sapiens), O75164; further: on the % scale 0 is the no-effect control and ±100 the full control effect; nearly all actives have a fitted effect of over 50% in size
# BAZ2B inh: qHTS Assay for Inhibitors of BAZ2B | Bromodomain adjacent to zinc finger domain protein 2B (Homo sapiens), Q9UIF8 | AlphaScreen BAZ2B-H3K14Ac peptide displacement | Potency, µM (series often up to 114 µM), for the others: at the top dose activity change, negative = inhibition, usual class: inhibitors | 4.4% of 360,000 active; further: on the % scale 0 is the no-effect control and ±100 the full control effect; nearly all actives have a fitted effect of over 60% in size
#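 Multi-concentration screen (max 110 uM) measuring displacement of acetylated histone H3 peptide from BAZ2B by AlphaScreen, using 50 nM protein, 50 nM peptide and 10 ug/mL streptavidin donor plus Ni-chelate acceptor beads.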
# Numbers without * were called inactive; u = inconclusive; x = no result shown; ! = not active in a repeat; [ ] = dose if it differs, or a comment. The call rests on the fitted dose curve; in most records, active means well fitted curve in the direction sought with a large enough effect; inconclusive means small, poorly fitted or top-dose-only effect, or another doubt; inactive means no such curve, though single readings can be large; an effect the other way counts as inactive or inconclusive. Potency means the concentration at half of the fitted maximal effect.
SMILES,G9a block,PLK1 PBD inh,12-LOX inh,HP1b chromo inh,JMJD2A Tudor,BAZ2B inh
Cn1c(=O)c2c(nc(SCC(N)=O)n2Cc2ccccc2)n(C)c1=O,x,x,0%,x,x,x
COc1ccc(N2CCN(C(=O)C3CCCN(c4ncnc5c4nc4n5CCCCC4)C3)CC2)cc1 (configuration not stated),x,-15%,3%,-2%,u,28µM*
CCCCC(=O)Nc1ccc(C2C(=O)c3ccccc3C2=O)cc1,x,2%,183%,-11%,-16%,x
Cc1ccc([N+](=O)[O-])c(-c2n[nH]c(=S)n2-c2cccc(Cl)c2)c1,2µM*,-18%,u,7%,u,-39%
COc1cc2c(cc1OC)CN(Cc1cc(OC)c3c(c1)OCO3)CC2,u,-7%,-20%,-9%,8.9µM*,50µM*
N#CC1=C(N)n2ncnc2NC1c1ccc(Cl)cc1Cl (configuration not stated),x,x,-25%,x,x,x
CC(C)(C)c1ccc(C(=O)NC(=S)NNC(=O)c2cccs2)cc1,40µM*,-21%,40µM*,-25%,u,-37%
CN1CCN(c2cc(N3CCN(C(=O)c4ccco4)CC3)c3c4c(onc24)-c2ccccc2C3=O)CC1,35µM*,27%,x,u,40µM*,16µM*
O=C(O)c1cc(-c2ccco2)nc2ccc(Br)cc12,3.5µM*,4.2µM*!,16µM*!,56µM*!,13µM*!,11%
CC(C)(C)c1cc(NC(=O)c2ccc(OC3CCCC3)cc2)no1,8%[59 µM],-15%,-19%,18%,-16%,15%
COc1ccc(N2CC(NC(=O)Nc3ccccc3)CC2=O)cc1 (configuration not stated),42%,-12%,1%,26%,-8%,10%
CCOc1ccc(C(=O)N[C@@H]2[C@@H](Cc3ccccc3)[C@H]3OCC[C@@H]23)o1,x,x,18%,x,x,x
O=C1/C(=C/c2ccc3c(c2)OCO3)SC(=S)N1CCC(=O)N(CCO)c1ccccc1,x,-1%,u,x,x,x
Cc1ccc(/C=C/C(=O)OCC(=O)NC(=O)NCc2ccccc2)cc1,27%[12.7 µM],-4%,8%,27%,-9%,8%
COc1cc(/C=C2\C(=N)N3N=C(S(C)(=O)=O)SC3=NC2=O)cc(OC)c1OCCOc1ccccc1C,u,30µM*,132%,u,79µM*,56µM*
CC/C(=N\NC(=O)c1ccc(N(C)C)cc1)c1ccccc1,28µM*,u,3%,-2%,u,-9%
COc1ccc(N(C(=O)c2cccnc2)S(=O)(=O)c2cccc([N+](=O)[O-])c2)cc1,16%[12.7 µM],-24%,u,-25%,u,-36%
COc1cccc(NC(=O)Cc2cccs2)c1,u,-9%,4%,14%,-5%,6%
Cc1ccc(NC(=O)CN2C(=O)NC3(CCCCC3)C2=O)c(C)c1,x,x,-3%,x,x,x
Cc1nc(C)c(-c2csc(Nc3cccc(O)c3)n2)s1,50µM*,1%,u,12%,-25%,u
Cn1nnnc1SCC1=C(C(=O)O)N2C(=O)C(NC(=O)C(OC=O)c3ccccc3)C2SC1 (configuration not stated),-34%[2.33 µM],x,x,x,x,x
Cc1c(-c2cccc(Cl)c2)nc2ccccc2c1C(=O)OC/C(O)=C(\C#N)c1nc2ccccc2[nH]1,-1%,-4%,-11%,15%,-18%,-6%
Cc1onc(-c2ccccc2Cl)c1C(=O)Nc1ccc(-n2nncc2-c2ccco2)cc1,40µM*,-3%,x,-6%,u,u
CC(=O)c1ccc(-n2c(-c3cc(-c4ccsc4)n[nH]3)n[nH]c2=S)cc1,1.1µM*,-25%,u,10%,u,-35%
CCCN1CCC(=NNC(=O)c2ccc(Br)o2)CC1,-6%,-2%,15%,22%,-23%,-2%[57.1 µM]
SMILES,G9a block,PLK1 PBD inh,12-LOX inh,HP1b chromo inh,JMJD2A Tudor,BAZ2B inh
O=C(CSCc1ccccc1Cl)NNC(=S)Nc1ccccc1,7.9µM*,0%,u,-28%,u,-33%
Cc1ccc(Nc2nc(N)c([N+](=O)[O-])c(NCc3ccccc3)n2)cc1,4%,-14%,0%,3%,-14%,-12%
C/C(CCN1CCCCc2nc(C)c(C)cc21)=N\O[C@@H](C)CN1CCCCc2nc(C)c(C)cc21,u,x,x,x,x,-35%
CCOC(=O)C1(Cc2cccc(OC)c2)CCCN(C(=O)c2cc(C)[nH]n2)C1 (configuration not stated),-36%,-4%,17%,42%,7%,-31%
O=C(NCCc1ccccc1)c1ccc(=O)[nH]c1,-7%[12.7 µM],-2%,0%,10%,-16%,20%
CCOC(=O)C1C(=O)N(C(=O)c2ccc(OC)cc2)CC1c1ccccc1 (configuration not stated),3%[59 µM],-6%,0%,24%,-5%,0%
Cc1ccc(CNC(=O)c2ccc3c(c2)NC(=O)C(CS(=O)(=O)Cc2cccc(F)c2)N3)cc1 (configuration not stated),6.3µM*,x,u,40%,89µM*,-1%[57.1 µM]
O=c1cc(-c2ccccc2)[nH]c2ccc(Cl)cc12,1%,x,x,x,x,x
COc1ccc(COCC(O)CN(C)Cc2ccc(OC)c(OC)c2)cc1OC (configuration not stated),x,x,-7%,x,x,x
COCc1n[nH]c(=S)n1-c1cccc2ccccc12,16µM*,-7%,u,17%,20µM*,0%
COC(=O)c1ccccc1NC(=S)NC(=O)c1ccccc1,30%[0.501 µM],27µM*,u,-3%,-27%,u
CCOC(=O)c1c(NC(=O)CSc2ncn[nH]2)sc(C)c1C,45µM*,-20%,0%,-17%,-24%,-12%
CN(C)C(=O)C1CCc2nnc(C3CCN([S+](=O)([O-])c4ccccc4)CC3)n21 (configuration not stated),x,x,8%[6.33 µM],x,x,x
COc1cccc(C(=O)N2CCC3(CC2)NC(=O)N(c2cccc(F)c2)N3)c1,x,x,2µM*,x,x,x
NC(=O)CC[C@H](NC(=O)c1ccc(F)cc1)C(=O)OCC(=O)NCc1ccc2c(c1)OCO2,x,4%,-44%,36%,-6%,x
CCOC(=O)CCc1c(C)nc2c(-c3ccccc3)c(C)[nH]n2c1=O,u,x,-18%,25%,-5%,-17%
